Assay results taken from the supplement of paper PMC10849652.
Targets with a hit are over-represented here; the source holds about 7,900 in all. About 0.6% of all pairs of compound and target were hits. Values without a mark were called inactive.

Key:
Experiment in all cases: log2 fold change, soluble protein after heating vs DMSO (PISA); higher = thermal stabilisation; K562 cells, 10 uM, 30 min; active = over 0.2 and 3.5 SD of the protein, either way, in both replicates (recomputed)
[1] = compound: CC1=C(C=C(C=C1)NC(=O)C2=CC(=CC=C2)C(C)(C)C#N)NC3=CC4=C(C=C3)N=CN(C4=O)C
Summary of the method: (§1)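 K562 cells at 2×10^6 cells/mL were treated with 10 μM compound for 30 min. Aliquots were heated for 3 min across 48°C-58°C, pooled, and extracted in PBS with 0.5% NP-40 at 4°C; soluble protein was the supernatant after 21,000xg for 90 min. Soluble protein was quantified by TMTpro 16plex LC-MS/MS with channel sums equalised, and reported as log2 fold change in thermal stability against DMSO controls, with values from duplicates.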

[2] = compound: CC1=C(C=C(C=C1)NC(=O)C2=CC(=CC=C2)N(C)C)NC(=O)C3=CC=C(C=C3)O
Summary of the method: as §1

[3] = compound: CC1=CC=C(C=C1)SC2=C3C=C(SC3=CN=C2)C(=O)N
Summary of the method: as §1

[4] = compound: CC1=NC(=CC=C1)C2=C(N=C(N2)C(C)(C)C)C3=CC4=NC=CN=C4C=C3
Summary of the method: as §1

Nexturastat A = compound: CCCCN(Cc1ccc(C(=O)NO)cc1)C(=O)Nc1ccccc1 [Nexturastat A]
Summary of the method: as §1

vemurafenib = compound: CCCS(=O)(=O)Nc1ccc(F)c(C(=O)c2c[nH]c3ncc(-c4ccc(Cl)cc4)cc23)c1F [vemurafenib]
Summary of the method: as §1

[5] = compound: CCCS(=O)(=O)Nc1ccc(F)c(C(=O)c2c[nH]c3ncc(Cl)cc23)c1F
Summary of the method: as §1

[6] = compound: CCCc1cc(C)[nH]c(=O)c1CNC(=O)c1cc(-c2ccnc(N3CCN(C)CC3)c2)cc2c1cnn2C(C)C
Summary of the method: as §1

givinostat = compound: CCN(CC)Cc1ccc2cc(COC(=O)Nc3ccc(C(=O)NO)cc3)ccc2c1 [givinostat]
Summary of the method: as §1

barasertib = compound: CCN(CCCOc1ccc2c(Nc3cc(CC(=O)Nc4cccc(F)c4)[nH]n3)ncnc2c1)CCOP(=O)(O)O [barasertib]
Summary of the method: as §1

[7] = compound: CC[C@@H]1C(=O)N(C)c2cnc(Nc3ccc(C(=O)NC4CCN(C)CC4)cc3OC)nc2N1C1CCCC1
Summary of the method: as §1

volasertib = compound: CC[C@@H]1C(=O)N(C)c2cnc(Nc3ccc(C(=O)N[C@H]4CC[C@H](N5CCN(CC6CC6)CC5)CC4)cc3OC)nc2N1C(C)C [volasertib]
Summary of the method: as §1

[8] = compound: CC[C@H](C)N1C=C(C2=C(C=C(C=C21)C3=CN=C(C=C3)N4CCNCC4)C(=O)NCC5=C(C=C(NC5=O)C)C)C
Summary of the method: as §1

epoxomicin = compound: CC[C@H](C)[C@@H](C(=O)N[C@@H]([C@@H](C)O)C(=O)N[C@@H](CC(C)C)C(=O)[C@]1(CO1)C)NC(=O)[C@H]([C@@H](C)CC)N(C)C(=O)C [epoxomicin]
Summary of the method: as §1

[9] = compound: CCn1c(C(=O)N(C2CC2)C2CC2)cc2c3c(ncn3C)c(Nc3cc(C)n(C)n3)nc21
Summary of the method: as §1

[10] = compound: CCn1cc(-c2ccnc3[nH]c(-c4cccc(CN(C)C)c4)cc23)c(-c2ccc(NC(=O)N(C)C)cc2)n1
Summary of the method: as §1

[11] = compound: CN(C)CC(=O)Nc1ccc2[nH]c(=O)c3ccccc3c2c1
Summary of the method: as §1

rosiglitazone = compound: CN(CCOC1=CC=C(C=C1)C[C@H]2C(=O)NC(=O)S2)C3=CC=CC=N3 (racemic) [rosiglitazone]
Summary of the method: as §1

[12] = compound: CN1C2=C(C3=C1C(=O)N(N=C3)CC4=CC(=CC=C4)N)SC(=C2)S(=O)C
Summary of the method: as §1

[13] = compound: CN1CCC(CNc2ccc3ncc(-c4cccc(OC(F)(F)F)c4)n3n2)CC1
Summary of the method: as §1

UniProt A6NHX0, sequence (A6NHX0 whole entry, looked up): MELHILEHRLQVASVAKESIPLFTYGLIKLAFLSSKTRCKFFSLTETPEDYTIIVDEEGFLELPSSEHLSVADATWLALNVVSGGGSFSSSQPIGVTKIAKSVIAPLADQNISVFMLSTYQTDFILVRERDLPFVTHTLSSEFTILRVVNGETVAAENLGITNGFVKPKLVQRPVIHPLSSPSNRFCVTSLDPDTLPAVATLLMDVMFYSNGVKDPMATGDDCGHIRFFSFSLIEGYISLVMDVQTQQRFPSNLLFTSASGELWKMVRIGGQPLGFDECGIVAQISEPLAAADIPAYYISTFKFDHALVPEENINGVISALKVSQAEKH
UniProt P35219, sequence (P35219 whole entry, looked up): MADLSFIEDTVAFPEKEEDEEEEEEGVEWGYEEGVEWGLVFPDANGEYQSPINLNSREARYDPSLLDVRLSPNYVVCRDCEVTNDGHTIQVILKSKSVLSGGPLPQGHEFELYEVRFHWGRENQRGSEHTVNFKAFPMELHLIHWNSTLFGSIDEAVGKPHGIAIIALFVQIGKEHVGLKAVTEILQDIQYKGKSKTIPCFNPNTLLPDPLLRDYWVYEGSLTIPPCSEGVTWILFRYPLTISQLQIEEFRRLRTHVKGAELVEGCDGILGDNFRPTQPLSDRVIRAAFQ
UniProt P23786, sequence (P23786 whole entry, looked up): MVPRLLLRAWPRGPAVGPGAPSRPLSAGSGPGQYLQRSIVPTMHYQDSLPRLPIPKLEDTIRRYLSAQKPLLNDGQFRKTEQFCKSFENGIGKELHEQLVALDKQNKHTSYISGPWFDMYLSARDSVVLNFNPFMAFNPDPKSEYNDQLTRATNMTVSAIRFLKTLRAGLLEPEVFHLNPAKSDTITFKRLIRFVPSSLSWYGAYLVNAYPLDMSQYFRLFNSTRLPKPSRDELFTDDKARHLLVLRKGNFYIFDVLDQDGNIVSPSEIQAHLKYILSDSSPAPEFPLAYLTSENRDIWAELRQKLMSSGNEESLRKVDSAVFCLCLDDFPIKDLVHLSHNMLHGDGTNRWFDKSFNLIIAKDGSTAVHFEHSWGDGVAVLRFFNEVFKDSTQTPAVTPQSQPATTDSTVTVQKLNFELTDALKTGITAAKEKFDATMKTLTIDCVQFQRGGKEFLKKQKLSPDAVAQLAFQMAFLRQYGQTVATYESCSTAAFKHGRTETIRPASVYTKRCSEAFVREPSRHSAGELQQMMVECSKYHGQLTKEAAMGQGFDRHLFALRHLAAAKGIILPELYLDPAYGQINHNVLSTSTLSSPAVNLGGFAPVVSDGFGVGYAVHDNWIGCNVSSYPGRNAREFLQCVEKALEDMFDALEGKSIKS
UniProt Q9BT78, sequence (Q9BT78 whole entry, looked up): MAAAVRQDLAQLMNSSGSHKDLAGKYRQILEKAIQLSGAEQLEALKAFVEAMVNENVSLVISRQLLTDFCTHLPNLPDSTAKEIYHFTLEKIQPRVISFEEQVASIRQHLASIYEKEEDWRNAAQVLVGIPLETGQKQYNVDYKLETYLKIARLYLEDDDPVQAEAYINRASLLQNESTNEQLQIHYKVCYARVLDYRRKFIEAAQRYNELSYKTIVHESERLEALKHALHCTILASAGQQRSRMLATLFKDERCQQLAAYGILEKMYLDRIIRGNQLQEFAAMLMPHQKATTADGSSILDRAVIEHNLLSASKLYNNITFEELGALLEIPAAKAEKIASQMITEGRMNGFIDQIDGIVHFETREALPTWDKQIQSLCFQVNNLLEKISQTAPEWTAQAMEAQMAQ
UniProt P10606, sequence (P10606 whole entry, looked up): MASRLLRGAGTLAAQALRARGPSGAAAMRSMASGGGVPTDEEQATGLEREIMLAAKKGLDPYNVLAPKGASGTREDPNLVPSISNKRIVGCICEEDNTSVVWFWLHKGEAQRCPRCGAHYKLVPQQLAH
UniProt P21964, sequence (P21964 whole entry, looked up): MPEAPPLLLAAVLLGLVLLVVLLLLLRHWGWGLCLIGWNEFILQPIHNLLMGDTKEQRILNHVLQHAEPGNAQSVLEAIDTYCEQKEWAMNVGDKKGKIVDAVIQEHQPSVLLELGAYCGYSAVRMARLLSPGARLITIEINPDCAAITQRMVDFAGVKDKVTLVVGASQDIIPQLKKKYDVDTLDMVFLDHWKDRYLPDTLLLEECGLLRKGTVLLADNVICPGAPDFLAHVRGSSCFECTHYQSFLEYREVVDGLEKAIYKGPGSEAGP
UniProt Q9HAW4, sequence (Q9HAW4 whole entry, looked up): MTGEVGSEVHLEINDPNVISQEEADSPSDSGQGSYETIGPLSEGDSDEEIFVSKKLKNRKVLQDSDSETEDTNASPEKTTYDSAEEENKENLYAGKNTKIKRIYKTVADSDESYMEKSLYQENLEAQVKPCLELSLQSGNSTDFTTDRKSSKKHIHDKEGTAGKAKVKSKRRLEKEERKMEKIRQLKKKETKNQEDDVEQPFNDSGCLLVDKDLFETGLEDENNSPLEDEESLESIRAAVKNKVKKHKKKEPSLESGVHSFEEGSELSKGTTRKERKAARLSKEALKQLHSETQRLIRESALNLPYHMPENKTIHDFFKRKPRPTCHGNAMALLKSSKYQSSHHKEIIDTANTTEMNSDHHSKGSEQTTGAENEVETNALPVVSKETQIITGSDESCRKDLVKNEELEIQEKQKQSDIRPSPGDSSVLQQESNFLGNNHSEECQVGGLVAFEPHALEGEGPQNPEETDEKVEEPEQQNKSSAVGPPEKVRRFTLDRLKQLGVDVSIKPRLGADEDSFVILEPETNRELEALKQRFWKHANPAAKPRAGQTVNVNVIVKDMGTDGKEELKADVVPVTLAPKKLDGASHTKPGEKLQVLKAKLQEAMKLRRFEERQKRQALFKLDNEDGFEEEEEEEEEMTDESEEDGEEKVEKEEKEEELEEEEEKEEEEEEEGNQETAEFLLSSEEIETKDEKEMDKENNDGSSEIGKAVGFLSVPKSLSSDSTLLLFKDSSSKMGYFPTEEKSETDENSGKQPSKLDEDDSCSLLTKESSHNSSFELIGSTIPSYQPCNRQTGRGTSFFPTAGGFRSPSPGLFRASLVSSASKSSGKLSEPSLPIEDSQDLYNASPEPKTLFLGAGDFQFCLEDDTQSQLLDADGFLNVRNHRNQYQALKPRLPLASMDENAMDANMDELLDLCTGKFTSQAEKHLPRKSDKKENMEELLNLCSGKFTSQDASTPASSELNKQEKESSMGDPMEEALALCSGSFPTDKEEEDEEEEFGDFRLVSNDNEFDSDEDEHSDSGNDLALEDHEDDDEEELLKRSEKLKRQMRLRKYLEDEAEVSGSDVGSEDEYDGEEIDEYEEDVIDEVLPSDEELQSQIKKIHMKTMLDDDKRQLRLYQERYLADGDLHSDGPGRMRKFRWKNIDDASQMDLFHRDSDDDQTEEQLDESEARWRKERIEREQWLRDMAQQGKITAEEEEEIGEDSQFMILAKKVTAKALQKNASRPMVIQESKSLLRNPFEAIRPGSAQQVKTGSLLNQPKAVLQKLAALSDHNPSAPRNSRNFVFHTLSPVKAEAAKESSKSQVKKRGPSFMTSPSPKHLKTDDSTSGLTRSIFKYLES
UniProt Q14004, sequence (Q14004 whole entry, looked up): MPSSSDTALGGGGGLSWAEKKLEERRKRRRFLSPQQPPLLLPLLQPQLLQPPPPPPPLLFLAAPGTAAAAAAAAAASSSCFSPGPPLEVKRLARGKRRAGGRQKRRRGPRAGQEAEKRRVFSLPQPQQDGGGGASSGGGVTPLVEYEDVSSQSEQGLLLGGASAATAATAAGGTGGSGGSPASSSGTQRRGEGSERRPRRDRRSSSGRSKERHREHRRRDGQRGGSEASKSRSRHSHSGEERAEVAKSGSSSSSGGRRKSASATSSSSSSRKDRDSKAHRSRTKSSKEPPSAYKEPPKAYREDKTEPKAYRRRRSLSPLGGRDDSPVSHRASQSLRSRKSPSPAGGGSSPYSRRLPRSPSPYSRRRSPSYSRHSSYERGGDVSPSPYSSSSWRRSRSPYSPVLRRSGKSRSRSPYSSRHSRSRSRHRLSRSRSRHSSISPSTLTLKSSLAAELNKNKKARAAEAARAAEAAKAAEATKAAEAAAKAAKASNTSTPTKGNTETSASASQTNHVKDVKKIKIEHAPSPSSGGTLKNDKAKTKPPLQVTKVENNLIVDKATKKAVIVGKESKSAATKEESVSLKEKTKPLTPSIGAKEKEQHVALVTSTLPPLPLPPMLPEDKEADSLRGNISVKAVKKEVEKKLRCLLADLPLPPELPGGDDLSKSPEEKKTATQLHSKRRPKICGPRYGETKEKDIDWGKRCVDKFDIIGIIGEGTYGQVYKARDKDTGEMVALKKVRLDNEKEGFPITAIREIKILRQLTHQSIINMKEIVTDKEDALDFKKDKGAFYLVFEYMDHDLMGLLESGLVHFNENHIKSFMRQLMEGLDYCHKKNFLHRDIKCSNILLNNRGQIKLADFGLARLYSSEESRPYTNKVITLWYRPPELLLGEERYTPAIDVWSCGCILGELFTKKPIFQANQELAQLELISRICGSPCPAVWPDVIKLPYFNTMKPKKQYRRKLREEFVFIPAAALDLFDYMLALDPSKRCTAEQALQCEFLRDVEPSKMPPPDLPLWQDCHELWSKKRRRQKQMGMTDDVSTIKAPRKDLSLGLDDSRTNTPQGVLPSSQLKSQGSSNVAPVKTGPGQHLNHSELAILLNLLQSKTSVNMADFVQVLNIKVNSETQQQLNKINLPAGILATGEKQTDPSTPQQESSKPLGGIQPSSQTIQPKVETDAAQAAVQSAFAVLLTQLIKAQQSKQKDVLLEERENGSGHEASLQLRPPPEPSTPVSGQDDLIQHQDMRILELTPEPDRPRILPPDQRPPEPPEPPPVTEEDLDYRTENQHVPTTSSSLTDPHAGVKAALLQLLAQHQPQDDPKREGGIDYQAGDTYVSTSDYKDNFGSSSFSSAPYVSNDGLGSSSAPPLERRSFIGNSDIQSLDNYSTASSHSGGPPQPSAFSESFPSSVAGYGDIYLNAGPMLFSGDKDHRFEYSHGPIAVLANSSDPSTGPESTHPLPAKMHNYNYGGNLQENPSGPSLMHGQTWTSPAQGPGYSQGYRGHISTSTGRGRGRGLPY

Target | log2 fold change [1] | log2 fold change [2] | log2 fold change [3] | log2 fold change [4] | log2 fold change (Nexturastat A) | log2 fold change (vemurafenib) | log2 fold change [5] | log2 fold change [6] | log2 fold change (givinostat) | log2 fold change (barasertib) | log2 fold change [7] | log2 fold change (volasertib) | log2 fold change [8] | log2 fold change (epoxomicin) | log2 fold change [9] | log2 fold change [10] | log2 fold change [11] | log2 fold change (rosiglitazone) | log2 fold change [12] | log2 fold change [13]
CIT isoform 4 (UniProt O14578) | -0.105 | 0.017 | -0.003 | -0.032 | -0.02 | -0.012 | 0.01 | 0.002 | 0.033 | 0.047 | 0.068 | -0.225 | 0.134 | 0.017 | -0.041 | -0.033 | -0.037 | 0.057 | 0 | -0.033
CHEK1 (UniProt O14757) | -0.023 | -0.013 | 0.05 | 0.037 | -0.048 | 0.017 | 0 | -0.022 | 0.029 | 0.033 | -0.137 | -0.274 (active) | 0.005 | 0.055 | -0.012 | -0.101 | 0.003 | 0.046 | -0.029 | -0.159
CLSPN (UniProt Q9HAW4) | -0.048 | 0.003 | -0.025 | -0.035 | 0.006 | 0.041 | 0 | -0.012 | -0.032 | 0.006 | -0.017 | -0.159 | -0.019 | 0.037 | 0.062 | 0.031 | -0.048 | -0.016 | 0.04 | -0.02
COMT (UniProt P21964) | 0.14 | 0.009 | -0.012 | 0.019 | 0.036 | 0.011 | 0.002 | 0.005 | 0.144 | -0.006 | 0.013 | 0.073 | 0.01 | -0.023 | -0.021 | -0.01 | 0.005 | 0.039 | -0.11 | 0.142
COX5B (UniProt P10606) | -0.038 | -0.096 | 0.037 | -0.008 | -0.043 | 0.037 | -0.044 | 0.013 | 0.065 | 0.034 | 0.06 | -0.02 | -0.047 | 0.192 | -0.051 | -0.043 | -0.013 | -0.01 | -0.037 | 0.541 (active)
CAMSAP1 isoform 3 (UniProt Q5T5Y3) | 0.03 | -0.009 | -0.02 | -0.101 | 0.168 | -0.274 | 0.042 | -0.19 | 0.151 | 0.077 | -0.044 | -0.576 (active) | 0.184 | 0.068 | 0.033 | -0.003 | -0.232 | -0.011 | 0.03 | -0.254
CTBS (UniProt Q01459) | 0.206 | 0.014 | -0.026 | -0.065 | 0.043 | 0.093 | -0.017 | 0.017 | 0.039 | 0.03 | -0.494 (active) | -0.376 (active) | -0.074 | 0.033 | 0.007 | 0.069 | 0.013 | -0.058 | 0.045 | -0.44 (active)
CLINT1 isoform 3 (UniProt Q14677) | -0.082 | -0.001 | -0.094 | -0.09 | 0.122 | -0.049 | -0.073 | -0.019 | -0.01 | -0.047 | 0.17 | 0.047 | -0.01 | -0.038 | -0.006 | 0.042 | -0.06 | -0.055 | 0.075 | 0.259 (active)
CPT2 (UniProt P23786) | 0.313 | -0.105 | 0.035 | 0.019 | -0.417 | 0.042 | 0.007 | 0.016 | 0.474 | 0.013 | 0.235 | 0.912 (active) | -0.019 | 0.011 | 0.109 | 0.384 | 0.088 | 0.056 | -0.136 | -0.613 (active)
CASTOR2 (UniProt A6NHX0) | -0.015 | -0.01 | 0.037 | 0.033 | -0.085 | 0.046 | -0.465 (active) | -0.021 | 0.041 | 0.01 | 0.025 | 0.254 | -0.042 | 0.061 | -0.024 | 0.123 | -0.035 | 0.034 | -0.022 | 0.066
CA8 (UniProt P35219) | -0.024 | -0.081 | 0.041 | 0.006 | -0.058 | 0.004 | 0.02 | -0.002 | 0.077 | 0.034 | -0.055 | -0.329 (active) | 0.038 | 0.01 | -0.035 | -0.093 | -0.002 | 0.044 | -0.099 | -0.127
CNN2 (UniProt Q99439) | 0.034 | -0.037 | 0.035 | 0.023 | -0.042 | 0.085 | 0.073 | 0.003 | 0.063 | 0.077 | -0.149 | -0.354 (active) | 0.058 | 0.106 | -0.044 | 0.03 | 0.023 | 0.063 | 0.012 | -0.055
COPS4 (UniProt Q9BT78) | -0.001 | -0.019 | 0.019 | 0.033 | -0.062 | 0.049 | 0.071 | -0.037 | -0.025 | -0.002 | -0.045 | -0.007 | 0.013 | 0.047 | 0.001 | -0.022 | 0.023 | 0.018 | -0.092 | -0.007
CDK13 (UniProt Q14004) | 0.045 | 0.027 | -0.047 | 0.056 | -0.212 | -0.056 | -0.037 | -0.011 | -0.021 | -0.029 | 0.025 | 0.09 | 0.034 | -0.032 | 0.087 | 0.018 | 0.004 | -0.002 | 0.233 | -0.047
CERT isoform 3 (UniProt Q9Y5P4) | 0.154 | -0.103 | -0.039 | -0.001 | -0.048 | 0.101 | 0.061 | 0.02 | -0.027 | -0.002 | 0.06 | 0.044 | 0.07 | 0.058 | -0.023 | -0.057 | -0.019 | -0.017 | -0.127 | 0.279 (active)
CPQ (UniProt Q9Y646) | 0.001 | 0.025 | -0.005 | -0.005 | -0.016 | 0.043 | 0.006 | 0.024 | 0.011 | -0.002 | -0.144 | -0.27 (active) | -0.036 | 0.062 | -0.011 | -0.039 | -0.021 | -0.006 | 0.032 | -0.035
